This is a sample that favours compounds with a hit; in the whole collection about 7.6% have one here.
CRE Fsk mod: Cell signaling CRE-BLA (Fsk stim) | CHO CRE-bla reporter (cAMP response element driving beta-lactamase), forskolin EC10, beta-lactamase ratio | actives 2.5% (n = 71,000) | Potency, µM (highest dose often 38.2 µM), without a hit: top-dose activity change, negative = inhibition, actives largely listed as activators; active means well fitted activation curve with a large enough effect in the signal ratio, with a control signal flat, not every such curve was filed as active; inconclusive means small, poorly fitted or top-dose-only effect, or effect the other way, or a change in a side signal; the % refers to the signal ratio; further: % of control where 0% means no effect
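CRE-bla CHO reporter cells treated with compound titration plus EC10 NKH 477 (water-soluble forskolin), incubated 3 h at 37 °C; CCF4 loading 2 h at room temperature, 460/530 nm emission ratio read, AC50 values derived for positive or negative modulators.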
Tau fil binding: qHTS Assay for Tau Filament Binding. actives 2% (n = 71,000). recombinant tau filaments, thioflavin S fluorescence, 15 h; filaments grown with octadecylsulfate alongside compound. Potency, µM (doses to about 57.1 µM), for the others: top-dose activity change, negative = inhibition. AID 596, 2007;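 further: on the % scale 0 is the no-effect control and ±100 the full control effect; actives lower thioflavin S fluorescence by blocking filaments or displacing dye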
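Thioflavine S fluorescence (ex 450, em 510 nm) reports filaments formed from 1 uM human tau plus 30 uM ODS over 15 h at 37 C (10 mM HEPES pH 7.4, 100 mM NaCl, 5 mM DTT); compounds displacing dye or blocking filaments lower signal.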
HEK293 cAMP ctrl: qHTS Assay for Agonists of the Thyroid Stimulating Hormone Receptor: Activators of Intracellular cAMP Concentrations in Parental HEK 293; Potency, µM (titrated, usually from 57.1 µM), for the others: top-dose activation, hits mostly activators; actives 2.5% (n = 73,000); AID 938, 2007; parental HEK293 CNG cAMP sensor, membrane potential fluorescence; further: % of control where 0% means no effect; nearly all actives have a fitted effect of over 55% in size
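Parental HEK 293 cells stably expressing a cAMP-gated CNG channel were loaded with membrane potential dye containing 100 uM RO 20-1724 for 60 min. Compound added for 30 min; depolarization read as fluorescence intensity at 590 nm.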
ERK AVP block: qHTS Assay for Inhibitors of the ERK Signaling Pathway using a Homogeneous Screening Assay; HEK293-V1b, vasopressin-stimulated pERK AlphaScreen; actives 0.99% (n = 72,000); Potency, µM (top dose mostly 57.5 µM), inactives show at the top dose activity, negative = inhibition, hits mostly inhibitors; AID 995, 2007; further: on the % scale 0 is the no-effect control and ±100 the full control effect; nearly all actives have a fitted effect of over 55% in size
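Phosphorylated ERK1/2 detected via AlphaScreen bead proximity in lysates of V1b-expressing HEK293 cells given 25 nM vasopressin for 5 min after 30 min compound exposure (37 °C). AC50 from Hill equation; basal DMSO 0%, vasopressin 100%.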
TSHR ag: qHTS Assay for Agonists of the Thyroid Stimulating Hormone Receptor; Thyrotropin receptor (Homo sapiens), P16473; actives 0.48% (n = 73,000); AID 926, 2007; Potency, µM (titrated, usually from 57.1 µM), for the others: top-dose activation, usual class: activators; HEK293-CNG-TSHR cells (CNG channel as cAMP sensor), membrane potential dye, cAMP; active means well fitted activation curve with a large enough effect in the main read-out, with a control signal flat, not every such curve was filed as active; inconclusive means small, poorly fitted or top-dose-only effect, or a change in a side signal; inactive means no such curve, though single readings can be large or run the other way; % of control where 0% means no effect;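 further: the control signal comes from parental cells without the receptor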
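HEK 293 cells stably expressing TSHR and a cAMP-gated CNG channel; parental CNG-only cells as counterscreen. Cells preloaded 60 min with membrane potential dye plus 100 uM RO 20-1724, then compound 30 min; fluorescence read at 590 nm.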
* = called active by the depositor; i = inactive; ? = inconclusive; nt = no result given; [ ] = dose if it differs, or a comment. Unless noted, the call rests on the fitted dose curve; in most records, active means well fitted curve in the direction sought with a large enough effect; inconclusive means small, poorly fitted or top-dose-only effect, or another doubt; inactive means no such curve, though single readings can be large; an effect the other way counts as inactive or inconclusive. Potency means the concentration at half of the fitted maximal effect.

SMILES	CRE Fsk mod	Tau fil binding	HEK293 cAMP ctrl	ERK AVP block	TSHR ag
C=CCc1cccc(CNc2nc3ccccc3n2CCN2CCOCC2)c1O	?	25µM*	0%	-24%	3%
CC(=O)c1cccc(NC(=O)C2CCN(S(=O)(=O)c3c(C)n[nH]c3C)CC2)c1	?	25µM*	-7%	?	5%
COc1ccc(-c2nn(C)c(=O)c3ccccc23)cc1NC(=O)Cn1nc(C)c2ccccc2c1=O	?	i	2%	?	12%
Cc1ccccc1-n1c(C)nc2ccccc21	18%	9%	28%	12%	25µM*
Cc1cc2oc3c(c(=O)c2cc1C)C(c1cccc(Br)c1)N(Cc1ccco1)C3=O (stereo not given)	-4%	9%	17%	15%	9%
CCn1c(SCCOc2ccc(Cl)cc2)nnc1-c1cccs1	-2%	42%	32µM*	-24%	?
CO[C@@H]1COC(=O)[C@@H](C)COC(=O)[C@@H](C)NC(=O)C/C=C\[C@@H]1C	nt	nt	-2%[11.4 µM]	-11%[11.5 µM]	-3%[11.4 µM]
CCC1CCCCN1CC(=O)Nc1cc(C)nn1-c1nc(C)cc(C)n1 (stereo not given)	2.5µM*	32%	25µM*	1%	?
C[C@]12CC[C@H]3c4ccc(OC[C@H]5CO5)cc4CC[C@H]3[C@H]1CC[C@@H]2O	nt	nt	6%[11.4 µM]	1%[11.5 µM]	0%[11.4 µM]
CCN(CC)c1nc(Nc2ccc(Cl)cc2)nc(OCC#N)n1	5µM*	52%	15%	22%	-2%
CCOc1ccccc1NC(=O)Cn1cnc2c(nnn2-c2cccc(OC)c2)c1=O	13µM*	9%	19%	nt	6%
CCOC(=O)c1cc2c(=O)n3ccccc3nc2n(Cc2ccccc2)c1=N	-20%	1.6µM*	-20%	5%	-10%
O=C1[C@H]2[C@H]3[C@H](O)[C@H](O)C/C(=N/OCc4ccccc4)[C@H]3CC[C@@H]2C(=O)N1Cc1ccc2c(c1)OCO2	nt	nt	-1%[11.4 µM]	20%[11.5 µM]	2%[11.4 µM]
O=C(c1ccco1)N1CCC[C@@]2(CCN(c3ccncc3)C2)C1	2%	30%	20%	-2%	8%
CNC(=O)[C@@H]1O[C@@H](n2cnc3c(NCc4ccc(N)cc4)ncnc32)[C@@H](O)[C@H]1O	2%	-5%	?	-6%	?
Cc1cc(N2CCN(C(c3ccccc3)c3ccc(Cl)cc3)CC2)n2ncnc2n1 (stereo not given)	?	306%	17%	?	25µM*
CC1Cc2nc(SCC(=O)Nc3ccc4c(c3)OCCO4)n(C)c(=O)c2S1 (stereo not given)	-13%	-14%	13%	7%	7%
COc1ccc2oc(=O)c(C(=O)N3CCN(c4ccccc4C)CC3)cc2c1	-11%	16µM*	9%	-24%	16%
CN(C)c1ccc(-c2cncnc2Nc2ccccc2)cc1	-15%	-16%	10%	?	nt
Cc1cc(C(=O)OCn2nnc3ccccc3c2=O)c(C)n1-c1ccccc1	4µM*	-3%	19%	?	12%
Cc1nc2cnc(Oc3cccc(Cl)c3)nc2n(Cc2ccc(F)cc2)c1=O	?	?	4µM*	-14%	?
COCC(=O)O[C@]1(CCN(C)CCCc2nc3ccccc3[nH]2)CCc2cc(F)ccc2[C@@H]1C(C)C	-12%	75%	-10%	20µM*	-13%
CCN(CC)CCN(Cc1cc2cc3c(cc2[nH]c1=O)OCCO3)C(=O)NC1CCCCC1	15%	-3%	15%	9%	11%
Cc1ccnc(NC(=O)CCc2c(C)nc3ncnn3c2C)c1	?	10%	3%	10%	-2%[11.4 µM]
CC(C)=NO[C@@H](C)CN1CCCCc2nc(C)c(C)cc21	nt	nt	14%[11.4 µM]	9%[11.5 µM]	-1%[11.4 µM]
Cc1ccc(NC(=O)N(Cc2ccc3c(c2)OCO3)Cc2cc3cc4c(cc3[nH]c2=O)OCCO4)cc1	?	48%	-1%	-9%	3%
COc1ccc2[nH]cc(CCNc3ncncc3-c3ccccc3C(F)(F)F)c2c1	18%	-9%	?	-10%	?
C[C@@H]1CN2[C@H](c3ccc(Br)cc3)[C@H](C)CC[C@H]2C(=O)O1	nt	nt	?	-3%[11.5 µM]	?
Nc1ncnc2[nH]c(=O)[nH]c12	nt	nt	nt	12%	nt

Bioassay records deposited in PubChem BioAssay by National Center for Advancing Translational Sciences (NCATS).
